In PubChem BioAssay (Tox21) one finds Potency and max activation data, which are given here for 10 compounds.

The nature of experiment [1]: Caspase-3/7 induction in CHO-K1 cells by small molecules, qHTS assay (AID 1346980). Note: nearly all actives have a fitted effect of over 15% in size. In short, it runs like this:
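Wild-type CHO-K1 cells exposed to compounds for 17hr at 37 C, 5% CO2. Caspase-3/7 activity then measured by Caspase-Glo 3/7 luminescence after 30min at room temperature.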
Background: In qHTS, concentration-response curves come from the screen itself.

Experiment [2] is described as follows: Caspase-3/7 induction in HepG2 cells by small molecules, qHTS cell viability counter screen (AID 1346981). Note: nearly all actives have a fitted effect of over 30% in size. Note: potency is the fitted concentration of half-maximal effect. The gist of the method: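 The parent HepG2 line is plated at 2,000 cells per well and rested 5 hr before compound pinning from DMSO stocks. Following a 16-hr treatment at 37 C, a fluorogenic live-cell substrate (CellTiter-Fluor) reports viability after 1 hr.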

Experiment [3] addresses Nuclear receptor subfamily 1 group I member 2 (Homo sapiens) (UniProt O75469). Put plainly: Human pregnane X receptor (PXR) small molecule agonists, qHTS assay (AID 1346982). Note: nearly all actives have a fitted effect of over 35% in size. Note: potency is the fitted concentration of half-maximal effect. In short, it runs like this: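 After plating in 5% charcoal-stripped FBS and a 5 hr rest, PXR-Luc HepG2 cells received compounds in DMSO. Following 24 hr at 37 C, ONE-Glo was added and light output read.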

Experiment [4] deals with Cytochrome P450 2D6 (Homo sapiens) (UniProt P10635). In words: Cytochrome P450 Family 2 Subfamily D Member 6 (CYP2D6) small molecule antagonists: luciferase reporter qHTS assay (AID 1671196). Note: nearly all actives have a fitted effect of over 50% in size. Note: potency is the fitted concentration of half-maximal effect. The gist of the method: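 Quantitative HTS of Tox21 chemicals against CYP2D6 using a luminescent proluciferin substrate. After NADPH addition, 1 h room-temperature reaction; luminescence recorded 20 min post detection reagent.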
A general note: In a reporter assay the amount or activity of a reporter protein is the signal.

The target of experiment [5] is Cytochrome P450 2C19 (Homo sapiens) (UniProt P33261). Put plainly: Cytochrome P450 Family 2 Subfamily C Member 19 (CYP2C19) small molecule antagonists: luciferase reporter qHTS assay (AID 1671197). Note: nearly all actives have a fitted effect of over 65% in size. Note: potency is the fitted concentration of half-maximal effect. The gist of the method:
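P450-Glo CYP2C19 system: enzyme-substrate mix with compound 10 min at room temperature, then NADPH regeneration solution, 1 h at 37C. Proluciferin-to-luciferin conversion detected by luminescence after 20 min with detection reagent; ketoconazole as positive control.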

Experiment [6] addresses Cytochrome P450 2C9 (Homo sapiens) (UniProt P11712). In words: Cytochrome P450 Family 2 Subfamily C Member 9 (CYP2C9) small molecule antagonists: luciferase reporter qHTS assay (AID 1671198). Note: nearly all actives have a fitted effect of over 50% in size. Note: potency is the fitted concentration of half-maximal effect. In short, it runs like this: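 P450-Glo proluciferin substrate with CYP2C9 enzyme; 10 min RT preincubation, then NADPH regeneration 1 h at 37C; luciferin detection reagent 20 min RT, luminescence in relative luminescence units.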

The target of experiment [7] is Cytochrome P450 1A2 (Homo sapiens) (UniProt P05177). Put plainly: Cytochrome P450 Family 1 Subfamily A Member 2 (CYP1A2) small molecule antagonists: luciferase reporter qHTS assay (AID 1671199). Note: nearly all actives have a fitted effect of over 50% in size. Note: potency is the fitted concentration of half-maximal effect. In short, it runs like this:
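Quantitative high-throughput format using the P450-Glo CYP1A2 system. Reaction initiated by NADPH regeneration solution, 1 h at room temperature, then stopped with detection reagent; luminescence measured 20 min later.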

Experiment [8] deals with Nuclear receptor subfamily 1 group I member 2 (Rattus norvegicus) (UniProt Q9R1A7). In words: Rat pregnane X receptor (rPXR) activation by small molecules, qHTS assay (AID 1346983). Note: nearly all actives have a fitted effect of over 20% in size. The settings on record: rPXR luciferase reporter cells, One-Glo luminescence, 24 h; max activation: hits give high values. The gist of the method:
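Cell-based rPXR activation assay: rPXR cells, 2,000 per well, rested 5hr at 37 C, then exposed to compounds in DMSO for 24 hr at 37 C. Luciferase activity read by One-Glo luminescence after 30 min at room temperature.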

For experiment [9], the target named is Nuclear receptor subfamily 1 group I member 2 (Homo sapiens) (UniProt O75469). In words: CYP3A4 induction through human pregnane X receptor (PXR) by small molecules, qHTS assay (AID 1346984). Note: nearly all actives have a fitted effect of over 40% in size. In short, it runs like this: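 Human PXR activation is tracked via CYP3A4 promoter-luciferase in DPX-2 (HepG2) cells. Compounds treat cells for 24hr at 37C, and luminescence is read after One-Glo.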

For experiment [10] the target is unchanged. In words: Human pregnane X receptor (PXR) activation by small molecules, qHTS assay (AID 1346985). Note: nearly all actives have a fitted effect of over 40% in size. In short, it runs like this:
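DPX-2 cells (HepG2 co-transfected with a PXR response element and a CYP3A4-promoter luciferase construct) were seeded at 2,000 per well, rested 5 hr at 37C, then exposed to DMSO-dissolved compounds for 24 hr. Activation was read as luciferase luminescence.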

A number with no mark means an inactive call. Inconclusive results are not listed. Calls of active or inactive are those of the source. Calls come from the whole dose curve; as a rule, active = well fitted curve in the direction sought with a large enough effect in the repeat runs; inconclusive = weak or mixed curves; inactive = no such curve, though single readings can be large; an effect the other way counts as inactive or inconclusive.
% is set by controls: 0 for no effect and ±100 for the full control effect.

Sequence of Cytochrome P450 1A2 (Homo sapiens) (P05177 whole entry, looked up): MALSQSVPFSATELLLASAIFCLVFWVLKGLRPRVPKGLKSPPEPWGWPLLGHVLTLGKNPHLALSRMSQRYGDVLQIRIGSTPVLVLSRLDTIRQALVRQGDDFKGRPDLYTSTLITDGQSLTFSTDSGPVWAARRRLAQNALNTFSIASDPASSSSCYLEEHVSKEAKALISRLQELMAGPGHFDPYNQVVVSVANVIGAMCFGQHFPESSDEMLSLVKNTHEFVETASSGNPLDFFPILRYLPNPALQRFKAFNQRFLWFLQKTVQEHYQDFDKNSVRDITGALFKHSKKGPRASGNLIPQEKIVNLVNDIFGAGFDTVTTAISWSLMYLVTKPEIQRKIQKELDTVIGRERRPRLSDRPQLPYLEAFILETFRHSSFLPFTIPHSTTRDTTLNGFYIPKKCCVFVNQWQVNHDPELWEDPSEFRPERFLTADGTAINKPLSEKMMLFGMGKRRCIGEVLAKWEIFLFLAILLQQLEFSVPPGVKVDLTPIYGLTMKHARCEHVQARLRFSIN
Sequence of Cytochrome P450 2C9 (Homo sapiens) (P11712 whole entry, looked up): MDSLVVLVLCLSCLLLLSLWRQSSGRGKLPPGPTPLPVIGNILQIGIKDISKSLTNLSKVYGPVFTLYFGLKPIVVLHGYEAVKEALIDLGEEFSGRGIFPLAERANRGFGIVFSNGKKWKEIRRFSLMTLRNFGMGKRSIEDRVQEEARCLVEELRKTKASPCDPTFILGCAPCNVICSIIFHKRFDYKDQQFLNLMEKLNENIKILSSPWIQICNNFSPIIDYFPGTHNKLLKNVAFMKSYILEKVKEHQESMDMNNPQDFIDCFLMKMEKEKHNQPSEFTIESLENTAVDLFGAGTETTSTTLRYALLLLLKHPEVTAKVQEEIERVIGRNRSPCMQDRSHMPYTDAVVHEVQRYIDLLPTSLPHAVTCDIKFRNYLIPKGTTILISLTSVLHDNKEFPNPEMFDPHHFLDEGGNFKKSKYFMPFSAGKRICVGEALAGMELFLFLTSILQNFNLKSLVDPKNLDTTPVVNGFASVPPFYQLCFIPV
Sequence of Cytochrome P450 2C19 (Homo sapiens) (P33261 whole entry, looked up): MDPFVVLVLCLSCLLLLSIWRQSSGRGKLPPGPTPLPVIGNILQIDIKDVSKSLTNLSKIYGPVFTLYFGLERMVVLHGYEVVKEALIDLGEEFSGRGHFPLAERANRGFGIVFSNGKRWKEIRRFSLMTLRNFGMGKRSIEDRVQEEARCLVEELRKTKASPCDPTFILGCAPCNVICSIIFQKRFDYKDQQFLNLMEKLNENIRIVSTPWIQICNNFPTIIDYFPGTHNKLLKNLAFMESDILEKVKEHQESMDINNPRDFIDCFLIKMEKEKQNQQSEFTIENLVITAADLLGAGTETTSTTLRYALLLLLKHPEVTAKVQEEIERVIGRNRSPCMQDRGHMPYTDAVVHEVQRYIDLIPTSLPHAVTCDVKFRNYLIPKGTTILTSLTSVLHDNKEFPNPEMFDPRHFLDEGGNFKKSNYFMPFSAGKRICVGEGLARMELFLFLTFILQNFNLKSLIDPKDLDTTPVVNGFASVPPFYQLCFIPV
Sequence of Cytochrome P450 2D6 (Homo sapiens) (P10635 whole entry, looked up): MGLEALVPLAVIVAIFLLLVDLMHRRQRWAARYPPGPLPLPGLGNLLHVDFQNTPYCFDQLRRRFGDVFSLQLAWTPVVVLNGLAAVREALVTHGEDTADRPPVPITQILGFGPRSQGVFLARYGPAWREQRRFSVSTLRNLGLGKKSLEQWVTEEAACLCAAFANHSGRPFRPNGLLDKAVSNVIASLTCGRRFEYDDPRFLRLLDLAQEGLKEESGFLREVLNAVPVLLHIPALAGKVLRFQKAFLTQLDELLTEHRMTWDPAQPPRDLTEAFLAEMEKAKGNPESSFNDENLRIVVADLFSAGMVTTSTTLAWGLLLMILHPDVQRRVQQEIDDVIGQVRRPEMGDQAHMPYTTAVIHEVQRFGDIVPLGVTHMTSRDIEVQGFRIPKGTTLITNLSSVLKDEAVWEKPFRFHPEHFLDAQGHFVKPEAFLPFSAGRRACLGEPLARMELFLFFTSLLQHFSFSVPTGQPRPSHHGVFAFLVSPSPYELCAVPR
Sequence of Nuclear receptor subfamily 1 group I member 2 (Homo sapiens) (O75469 whole entry, looked up): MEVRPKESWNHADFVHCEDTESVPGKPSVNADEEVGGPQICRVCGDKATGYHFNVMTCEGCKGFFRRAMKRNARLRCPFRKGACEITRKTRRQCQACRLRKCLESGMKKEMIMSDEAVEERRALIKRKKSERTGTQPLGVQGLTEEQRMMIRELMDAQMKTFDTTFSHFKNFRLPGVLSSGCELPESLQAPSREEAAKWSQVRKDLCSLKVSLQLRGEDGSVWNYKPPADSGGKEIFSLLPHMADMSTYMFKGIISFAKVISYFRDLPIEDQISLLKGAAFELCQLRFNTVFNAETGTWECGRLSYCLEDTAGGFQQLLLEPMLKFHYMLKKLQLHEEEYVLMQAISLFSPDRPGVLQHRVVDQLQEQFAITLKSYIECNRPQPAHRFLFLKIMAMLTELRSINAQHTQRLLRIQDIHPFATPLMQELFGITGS
Sequence of Nuclear receptor subfamily 1 group I member 2 (Rattus norvegicus) (Q9R1A7 whole entry, looked up): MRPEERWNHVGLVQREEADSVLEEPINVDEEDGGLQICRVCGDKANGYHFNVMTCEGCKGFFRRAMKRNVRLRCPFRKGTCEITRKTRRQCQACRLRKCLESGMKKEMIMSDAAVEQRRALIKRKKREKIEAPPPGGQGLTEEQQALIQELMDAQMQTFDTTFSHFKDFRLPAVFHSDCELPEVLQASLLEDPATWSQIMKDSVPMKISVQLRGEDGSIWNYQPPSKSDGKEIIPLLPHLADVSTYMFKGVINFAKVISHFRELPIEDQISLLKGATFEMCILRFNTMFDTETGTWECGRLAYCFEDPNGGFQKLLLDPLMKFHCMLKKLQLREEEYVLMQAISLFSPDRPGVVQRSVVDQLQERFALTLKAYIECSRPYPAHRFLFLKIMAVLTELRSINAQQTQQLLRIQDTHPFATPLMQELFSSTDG

On to `CCc1c(C)cc(N)c(CC)c1N`, for which the Potency entry in [1] and in experiment [2] was “inactive” throughout. Moreover, the Potency in experiment [3] was 24.3 µM (active); in experiment [4] it was 4.48 µM (active); in experiment [5], 14.2 µM (active); in [6], 28.3 µM (active); in experiment [7], 20 µM (active).
For the compound `Cc1cccc(C)c1C`, the Potency result in experiment [1], in experiment [2], in experiment [3], in experiment [4], in experiment [5] and in experiment [6] was “inactive” each time.
With `CCCCCN=C(N)N/N=C/c1c[nH]c2ccc(OC)cc12`, the Potency entry in experiment [1], in [3], in experiment [9], in experiment [4] and in experiment [5] was “inactive” each time. In addition, the Potency was 26.6 µM (active) in experiment [2], 38.9 µM (active) in experiment [6] and 4.9 µM (active) in experiment [7]. In experiment [8], the max activation is -0.704%.
`COc1cc(/C=C/C(=O)CC(=O)/C=C/c2ccc(O)c(OC)c2)ccc1O`: the Potency result in [1], in experiment [9] and in experiment [10] was “inactive” throughout. For the same compound, the Potency was 30.8 µM (active) in experiment [2]; 24.5 µM (active) in experiment [3]; 35.8 µM (active) in experiment [4]; 10.1 µM (active) in experiment [5]; 31.9 µM (active) in experiment [7]. Further, the max activation in [8] is 8.99%.
Consider `O=[N+]([O-])c1ccc(CO)cc1`, for which the Potency entry in experiment [1], in experiment [2], in experiment [3], in experiment [4], in experiment [5] and in experiment [6] was “inactive” throughout.
With `CCCCCCCCc1ccc(Nc2ccc(CCCCCCCC)cc2)cc1`, the Potency result in experiment [1], in experiment [2], in experiment [3] and in experiment [4] was “inactive” in each case.
On to `O=C(c1ccccc1)c1ccc(Cl)cc1`, for which the Potency result in experiment [1], in experiment [2], in experiment [3] and in experiment [4] was “inactive” each time. The Potency in [5] was 15.9 µM (active); in experiment [6], 15.9 µM (active); in experiment [7], 5.03 µM (active).
Take `CC(C=O)c1ccccc1` (stereo not drawn): the Potency result in [1], in experiment [2], in [3] and in experiment [4] was “inactive” throughout. Besides, the Potency in [5] was 79.6 µM (active); in experiment [6], 35.6 µM (active).
Regarding `C/C=C/C(=O)C1=C(C)C=CCC1(C)C`, the Potency entry in [1], in [2], in experiment [3], in experiment [4], in experiment [5] and in experiment [6] was “inactive” each time. Moreover, the Potency result in experiment [7] is “inactive”.
For the compound `COc1cc([C@@H]2c3cc4c(cc3[C@@H](O[C@@H]3O[C@@H]5CO[C@@H](C)O[C@H]5[C@H](O)[C@H]3O)[C@H]3COC(=O)[C@H]23)OCO4)cc(OC)c1O`, the Potency result in [1] and in experiment [2] was “inactive” throughout.
